Reference: PubChem BioAssay (NCATS)
Several values for one entry are separate records, joined by “and”; a condition that tells them apart may be missing. Equal entries are not always repeated. Inconclusive results are not listed. Activity calls are given as the source filed them. Unless noted, the call rests on the fitted dose curve.

Tests used:
[1] = Cell Viability - HUV-EC-C (AID 542; active means well fitted curve in the direction sought with a large enough effect; an effect the other way counts as inactive or inconclusive; further: on the % scale 0 is the no-effect control and ±100 the full control effect; nearly all actives have a fitted effect of over 35% in size)
Method in brief: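 HUV-EC-C human vascular endothelial cells, 1000/well, exposed to compound for 40 hr at 37 °C in complete medium. Intracellular ATP was read by CellTiter-Glo luminescence. AC50 came from Hill-equation fits of concentration-response data.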

[2] = Cell Viability - H-4-II-E (AID 543; active means well fitted curve in the direction sought with a large enough effect; an effect the other way counts as inactive or inconclusive; further: on the % scale 0 is the no-effect control and ±100 the full control effect; nearly all actives have a fitted effect of over 35% in size)
Method in brief: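 Rat hepatoma H-4-II-E cells, 1500 per well, treated 40 h at 37 °C in complete medium. Cellular ATP read by CellTiter-Glo luminescence; AC50 from Hill fits of concentration-response.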

[3] = Cell Viability - SH-SY5Y (AID 544; active means well fitted curve in the direction sought with a large enough effect; an effect the other way counts as inactive or inconclusive;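 further: 0% = DMSO alone and -100% = 100 µM tamoxifen; nearly all actives have a fitted effect of over 55% in size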)
Method in brief: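 SH-SY5Y human neuroblastoma cells (1500/well) incubated 5 h, then compound-treated 40 h at 37 °C in complete medium. Viability read as intracellular ATP by CellTiter-Glo luminescence after 20 min; AC50 from Hill-equation fits of qHTS concentration-response.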

[4] = Cell Viability - Renal Proximal Tubule (AID 545; active means well fitted curve in the direction sought with a large enough effect; an effect the other way counts as inactive or inconclusive;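 further: 0% = DMSO only and -100% = 100 µM tamoxifen; nearly all actives have a fitted effect of over 40% in size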)
Method in brief: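 Cytotoxicity is scored as a concentration-dependent drop in cellular ATP in primary rat renal proximal tubule cells exposed for 40 hr. AC50 derives from Hill modelling.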

[5] = Cell Viability - Mesenchymal (AID 546; active means well fitted curve in the direction sought with a large enough effect; an effect the other way counts as inactive or inconclusive;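 further: cells exposed to compound for 40 hours before reading; 0% = DMSO only and -100% = 100 µM tamoxifen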)
Method in brief: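 AC50 values reflect the drop in intracellular ATP in a human kidney mesenchymal line derived from normal glomeruli. Treatment lasts 40 hr at 37 °C in complete medium, and the signal comes from CellTiter-Glo luminescence.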

[6] = target: Estrogen receptor (Homo sapiens) (UniProt P03372); test: qHTS assay for small molecule agonists of estrogen receptor alpha signaling (AID 588514);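 further: 0% = vehicle only and 100% = reference agonist; nearly all actives have a fitted effect of over 70% in size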
Method in brief: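 ER-alpha-UAS-bla GripTite HEK293 cells, 5000/well in 2% charcoal/dextran-stripped FBS medium, treated with compound titrations 18 h at 37 C. CCF4 beta-lactamase read by fluorescence after 2 h RT; normalised to 20 nM 17-beta-estradiol (100%) and DMSO (0%), Hill fit for EC50 and efficacy.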

[7] = target: Glucocorticoid receptor (Homo sapiens) (UniProt P04150); test: qHTS assay for small molecule agonists of glucocorticoid receptor signaling (AID 588532; active means well fitted curve in the direction sought with a large enough effect in the signal ratio, with a control signal flat; the % refers to the signal ratio;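 further: 100% = dexamethasone at 0.1 µM and 0% = DMSO only wells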); conditions: HeLa MMTV-bla, beta-lactamase ratio, agonist, 18 h; stronger effect = higher value; percent of dexamethasone control, DMSO zero
Method in brief: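 Quantitative HTS using CellSensor MMTV-bla HeLa cells in charcoal/dextran-treated serum; compounds tested up to 92 uM. After 18 h at 37 C, CCF4 dye reported reporter induction.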

[8] = target: Glucocorticoid receptor (Homo sapiens) (UniProt P04150); test: qHTS assay for small molecule antagonists of glucocorticoid receptor signaling (AID 588533; active means well fitted inhibition curve with a large enough effect in the signal ratio, with a control signal flat, not every such curve was filed as active; the % refers to the signal ratio;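 further: cells stimulated with 2 nM dexamethasone as agonist; on the % scale 0 is the no-effect control and ±100 the full control effect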)
Method in brief: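 Antagonist-mode qHTS: compound titrations added to GRE-bla HeLa cells, then dexamethasone 2 nM final; 18 h, 37 C. CCF4 FRET fluorescence normalized to dexamethasone and DMSO; IC50 from Hill fit.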

[9] = qHTS assay for small molecule antagonists of peroxisome proliferator-activated receptor delta signaling (AID 588535; active means well fitted inhibition curve with a large enough effect in the signal ratio, with a control signal flat, not every such curve was filed as active; the % refers to the signal ratio;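 on max response: cells co-treated with a PPAR-delta agonist as stimulator during compound exposure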); conditions: HEK293T PPARd-UAS-bla, beta-lactamase FRET ratio, 18 h; 460 nm channel
Method in brief: (§1)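 HEK293T PPAR-delta-UAS-bla cells, 4000/well, 2% charcoal/dextran FBS; 5 h 37 C; cpd titration; 18 h 37 C; CCF4 2 h RT; FI 460/530 nm; Hill fit → IC50, efficacy.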

[10] = target: Peroxisome proliferator-activated receptor delta (Homo sapiens) (UniProt Q03181); test: as above
Method in brief: as §1

[11] = target: Vitamin D3 receptor (Homo sapiens) (UniProt P11473); test: qHTS assay for small molecule agonists of vitamin D receptor signaling (AID 588543);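 further: 0% = DMSO basal and 100% = reference agonist control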
Method in brief: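 qHTS in agonist mode: compound titrations stimulate a VDR-driven β-lactamase reporter in HEK293T cells over 16 h at 37 °C. Response normalized to 50 nM 1α,25-dihydroxyvitamin D3 = 100%, DMSO = 0%; Hill fitting gives EC50 and maximal response.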

[12] = qHTS assay for small molecule agonists of retinoid X receptor alpha signaling (AID 588544); conditions: HEK293T RXRa-UAS-bla, beta-lactamase reporter, 18 h; 530 nm emission;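 on activation: 0% = DMSO basal wells and 100% = reference agonist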
[13] = target: Retinoic acid receptor RXR-alpha (Homo sapiens) (UniProt P19793); test: as above
[14] = target: Thyroid hormone receptor beta (Homo sapiens) (UniProt P10828); test: qHTS assay for small molecule agonists of thyroid hormone receptor beta signaling (AID 588545)
Method in brief: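 Agonist activity was read as beta-lactamase CCF4 fluorescence (405 ex, 460/530 em), scaled between DMSO (0%) and 10 nM T3 (100%), then Hill-fitted for EC50 and efficacy. HEK 293 TR-UAS-bla cells in 2% charcoal/dextran FBS medium were exposed 18 h at 37 C.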

[15] = qHTS assay for small molecule activators of the p53 signaling pathway (AID 651743; active means well fitted activation curve with a large enough effect in the signal ratio, not every such curve was filed as active; the % refers to the signal ratio; further: series mostly up to about 92 µM; % of control where 0% means no effect); conditions: HCT-116 p53RE-bla, beta-lactamase FRET ratio, 16 h; activation: stronger effect = higher value
Method in brief: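 Read-out is fluorescence intensity from the LiveBLAzer B/G FRET substrate, added for 2 hours at room temperature after HCT-116 p53RE-bla cells had been incubated with compounds for 16 hours at 37 C.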

[16] = qHTS assay for small molecule activators of the nuclear factor-kappa B (NF-kB) signaling pathway (AID 651749; active means well fitted activation curve with a large enough effect in the signal ratio; the % refers to the signal ratio; further: series mostly up to about 77 µM; % of control where 0% means no effect); conditions: NF-kB-bla ME-180 cells, beta-lactamase FRET ratio, 16 h; activation: stronger effect = higher value
Method in brief: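 Readout: beta-lactamase reporter driven by an NF-kB response element, detected fluorescently as loss of FRET. Cells were the ME-180 line, treated 16 hr at 37C with pin-transferred compound.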

[17] = qHTS assay for small molecule disruptors of the mitochondrial membrane potential - 5 hr assay (AID 651755); further: on the % scale 0 is the no-effect control and ±100 the full control effect; nearly all actives have a fitted effect of over 40% in size
Method in brief: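 HepG2, 2,000 cells/well, overnight attach; cpd or DMSO 5 hr, 37C/5% CO2; Mito-MPS 30 min 37C; fluor 490/535 + 540/590 nm.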

[18] = target: Tumor necrosis factor (Homo sapiens) (UniProt P01375); test: qHTS assay to identify small molecules that stimulate Tumor Necrosis Factor-alpha (TNF-alpha) secretion (AID 651757; active means well fitted curve in the direction sought with a large enough effect in the signal ratio; the % refers to the signal ratio; further: 0% is about no effect)
Method in brief: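 THP-1 cells (3000/well) exposed to compounds 17 hrs at 37 C. Secreted TNF-alpha detected by HTRF with cryptate- and XL665-labeled anti-TNF-alpha antibodies after 3 hr at room temperature.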

[19] = qHTS assay for environmental chemicals that activate the Aryl hydrocarbon Receptor (AhR) signaling pathway (AID 651777; active means well fitted curve in the direction sought with a large enough effect; an effect the other way counts as inactive or inconclusive; further: % of control where 0% means no effect; nearly all actives have a fitted effect of over 15% in size); conditions: 1A2-DRE human hepatoma cells, luciferase, 24 h; activation: stronger effect = higher value
Method in brief: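 Quantitative HTS in stably transfected human liver-derived cells whose luciferase gene sits downstream of the CYP1A2 promoter and dioxin response element. After 24 hr exposure at 37 C, One-Glo luminescence was measured.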

[20] = target: Nuclear receptor subfamily 1 group I member 2 (Rattus norvegicus) (UniProt Q9R1A7); test: qHTS assay for small molecule activators of the rat pregnane X receptor (rPXR) signaling pathway (AID 651751; call rule not given here; further: 0% is about no effect); conditions: rPXR reporter cells, luciferase (One-Glo), 24 h
Chain of Nuclear receptor subfamily 1 group I member 2 (Rattus norvegicus) (Q9R1A7 whole entry, looked up): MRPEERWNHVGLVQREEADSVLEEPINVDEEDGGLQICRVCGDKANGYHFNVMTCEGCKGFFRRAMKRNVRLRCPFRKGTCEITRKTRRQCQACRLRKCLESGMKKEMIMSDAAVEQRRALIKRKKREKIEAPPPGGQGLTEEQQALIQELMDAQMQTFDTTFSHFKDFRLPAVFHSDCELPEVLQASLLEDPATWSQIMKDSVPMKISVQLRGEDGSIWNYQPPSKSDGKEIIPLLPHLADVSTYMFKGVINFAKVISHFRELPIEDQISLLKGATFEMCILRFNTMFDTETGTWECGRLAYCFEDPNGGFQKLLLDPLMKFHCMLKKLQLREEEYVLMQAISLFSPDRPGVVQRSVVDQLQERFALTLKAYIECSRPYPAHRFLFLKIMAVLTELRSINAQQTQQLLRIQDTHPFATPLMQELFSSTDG

Chain of Glucocorticoid receptor (Homo sapiens) (P04150 whole entry, looked up): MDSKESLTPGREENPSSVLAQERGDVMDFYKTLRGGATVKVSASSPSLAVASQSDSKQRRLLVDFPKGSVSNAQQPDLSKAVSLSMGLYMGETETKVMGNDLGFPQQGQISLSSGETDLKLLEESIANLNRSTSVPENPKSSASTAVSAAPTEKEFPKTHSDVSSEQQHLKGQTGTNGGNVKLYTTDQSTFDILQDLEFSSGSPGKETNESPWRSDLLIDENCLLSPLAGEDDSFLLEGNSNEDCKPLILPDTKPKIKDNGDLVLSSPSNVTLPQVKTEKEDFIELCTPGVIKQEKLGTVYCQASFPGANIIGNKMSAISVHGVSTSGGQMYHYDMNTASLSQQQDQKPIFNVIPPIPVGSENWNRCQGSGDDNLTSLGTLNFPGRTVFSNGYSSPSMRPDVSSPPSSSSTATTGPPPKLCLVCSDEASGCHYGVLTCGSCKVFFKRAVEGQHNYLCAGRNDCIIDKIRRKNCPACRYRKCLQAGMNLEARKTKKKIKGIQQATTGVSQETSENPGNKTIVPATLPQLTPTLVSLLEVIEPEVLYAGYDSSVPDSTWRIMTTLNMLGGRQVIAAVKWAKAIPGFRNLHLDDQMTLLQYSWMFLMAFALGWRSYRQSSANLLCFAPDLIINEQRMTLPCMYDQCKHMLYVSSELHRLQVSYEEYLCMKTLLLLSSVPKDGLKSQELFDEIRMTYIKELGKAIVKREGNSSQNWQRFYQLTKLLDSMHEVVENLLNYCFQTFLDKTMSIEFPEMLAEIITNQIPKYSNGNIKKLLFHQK
Chain of Retinoic acid receptor RXR-alpha (Homo sapiens) (P19793 whole entry, looked up): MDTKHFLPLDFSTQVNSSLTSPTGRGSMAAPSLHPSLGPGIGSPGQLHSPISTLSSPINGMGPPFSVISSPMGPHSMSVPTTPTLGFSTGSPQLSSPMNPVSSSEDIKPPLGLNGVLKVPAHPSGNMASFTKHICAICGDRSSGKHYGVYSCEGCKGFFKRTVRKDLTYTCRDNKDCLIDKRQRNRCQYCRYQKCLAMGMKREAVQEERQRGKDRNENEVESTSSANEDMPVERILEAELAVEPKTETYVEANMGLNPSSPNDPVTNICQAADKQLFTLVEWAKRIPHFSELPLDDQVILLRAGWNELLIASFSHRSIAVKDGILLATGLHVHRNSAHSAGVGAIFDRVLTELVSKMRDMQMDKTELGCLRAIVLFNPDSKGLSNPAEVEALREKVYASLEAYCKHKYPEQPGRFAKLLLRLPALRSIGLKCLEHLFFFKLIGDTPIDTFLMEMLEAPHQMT
Chain of Peroxisome proliferator-activated receptor delta (Homo sapiens) (Q03181 whole entry, looked up): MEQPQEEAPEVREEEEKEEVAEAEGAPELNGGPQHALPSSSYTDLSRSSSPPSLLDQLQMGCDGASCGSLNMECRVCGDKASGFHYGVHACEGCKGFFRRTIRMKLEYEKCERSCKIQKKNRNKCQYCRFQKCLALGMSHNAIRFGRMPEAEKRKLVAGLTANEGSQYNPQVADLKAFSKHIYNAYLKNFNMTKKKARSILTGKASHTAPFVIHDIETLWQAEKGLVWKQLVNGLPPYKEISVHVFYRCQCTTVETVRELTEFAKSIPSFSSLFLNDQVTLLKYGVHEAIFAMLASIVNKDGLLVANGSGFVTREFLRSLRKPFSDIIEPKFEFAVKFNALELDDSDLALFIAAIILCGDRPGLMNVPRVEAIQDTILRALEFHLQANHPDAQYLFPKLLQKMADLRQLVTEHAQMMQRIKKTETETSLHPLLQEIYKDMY
Chain of Thyroid hormone receptor beta (Homo sapiens) (P10828 whole entry, looked up): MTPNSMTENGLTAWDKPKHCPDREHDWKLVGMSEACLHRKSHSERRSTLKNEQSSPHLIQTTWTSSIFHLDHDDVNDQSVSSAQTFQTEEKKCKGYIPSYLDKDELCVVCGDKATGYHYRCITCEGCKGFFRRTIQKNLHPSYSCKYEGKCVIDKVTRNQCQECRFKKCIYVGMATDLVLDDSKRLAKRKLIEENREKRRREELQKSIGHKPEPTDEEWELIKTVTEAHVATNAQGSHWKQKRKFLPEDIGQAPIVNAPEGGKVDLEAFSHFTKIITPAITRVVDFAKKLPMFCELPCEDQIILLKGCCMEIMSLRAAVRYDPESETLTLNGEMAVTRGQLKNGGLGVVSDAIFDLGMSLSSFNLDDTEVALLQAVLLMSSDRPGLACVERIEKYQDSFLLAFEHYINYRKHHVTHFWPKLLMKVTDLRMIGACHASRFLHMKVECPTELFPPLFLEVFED
Chain of Vitamin D3 receptor (Homo sapiens) (P11473 whole entry, looked up): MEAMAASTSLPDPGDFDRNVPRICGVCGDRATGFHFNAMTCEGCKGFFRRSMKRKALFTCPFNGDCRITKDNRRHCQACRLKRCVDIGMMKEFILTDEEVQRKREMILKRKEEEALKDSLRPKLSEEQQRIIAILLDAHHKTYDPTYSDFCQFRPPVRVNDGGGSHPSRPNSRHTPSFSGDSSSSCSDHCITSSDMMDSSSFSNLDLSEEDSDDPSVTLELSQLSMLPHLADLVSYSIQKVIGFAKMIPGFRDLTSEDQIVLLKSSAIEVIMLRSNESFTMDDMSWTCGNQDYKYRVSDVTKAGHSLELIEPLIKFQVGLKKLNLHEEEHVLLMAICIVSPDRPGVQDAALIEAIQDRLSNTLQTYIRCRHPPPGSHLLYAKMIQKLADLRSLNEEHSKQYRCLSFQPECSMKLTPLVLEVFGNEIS
Chain of Estrogen receptor (Homo sapiens) (P03372 whole entry, looked up): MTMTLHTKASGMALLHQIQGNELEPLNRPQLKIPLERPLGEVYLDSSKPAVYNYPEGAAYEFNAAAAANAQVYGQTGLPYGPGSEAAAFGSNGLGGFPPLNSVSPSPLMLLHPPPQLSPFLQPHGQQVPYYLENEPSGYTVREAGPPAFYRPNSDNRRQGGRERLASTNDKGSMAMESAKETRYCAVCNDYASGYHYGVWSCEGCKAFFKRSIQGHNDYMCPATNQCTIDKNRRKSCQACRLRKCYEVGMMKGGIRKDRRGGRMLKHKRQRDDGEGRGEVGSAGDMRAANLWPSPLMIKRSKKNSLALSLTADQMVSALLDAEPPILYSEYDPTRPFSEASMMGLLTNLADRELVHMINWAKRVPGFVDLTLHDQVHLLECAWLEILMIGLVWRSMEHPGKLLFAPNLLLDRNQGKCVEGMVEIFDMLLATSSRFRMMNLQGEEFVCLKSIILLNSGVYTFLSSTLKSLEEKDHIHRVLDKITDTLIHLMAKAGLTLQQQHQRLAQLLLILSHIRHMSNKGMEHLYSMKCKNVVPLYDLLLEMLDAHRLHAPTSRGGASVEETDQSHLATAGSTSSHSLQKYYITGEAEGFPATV
Chain of Tumor necrosis factor (Homo sapiens) (P01375 whole entry, looked up): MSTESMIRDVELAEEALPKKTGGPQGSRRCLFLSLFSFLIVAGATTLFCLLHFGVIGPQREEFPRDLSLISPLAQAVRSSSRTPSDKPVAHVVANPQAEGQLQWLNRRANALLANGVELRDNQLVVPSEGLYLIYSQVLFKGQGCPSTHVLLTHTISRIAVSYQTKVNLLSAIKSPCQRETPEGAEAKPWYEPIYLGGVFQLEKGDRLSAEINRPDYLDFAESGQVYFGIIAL

Cc1ccccc1O
inactive: outcome [1] | outcome [2] | outcome [3] | outcome [4] | outcome [5] | Potency [6] | activation [7] 1.9% and -0.638% | Potency [8] | outcome [10] | Potency [11] | outcome [13] | Potency [14] | activation [15] -4.62% and -1.52% | activation [16] 0.871% and 6.75% | Potency [17] | outcome [18] | activation [19] -0.175% and -0.566% | max response [20] 0.289% and -3.94%
-16.4% and 2.5%: max response [12]
12.8% and 44.7%: max response [9]
